Numbering of substitutions follows the chain as printed. In all, about 5,800 sequences were measured (“enrichment r”: median about 0.54, highest 2% from about 16 on). The sample holds the highest values, similar sequences and a random draw of the others, so the mix is not that of the screen.
B1: chr12:54350855:54350965:+|3pUTR|ENSG00000111481|msi1|FALSE|unique (ssRNA)
RNA: GGGAGUUCUACAGUCCGACGAUCUUGCCCUGACAUUUUUGUAAAUUCUGUGCCCUUUGCUGUAGCUACACUUCAGAUUAAAGUAGGAGAAAGAAUGUGCUGAGUGUUUUCCUCCCUUUGCCUCUACCUGGCCCUCAUCCCAACCAACAGAGGAUUGAGCAUCA
B2: chr9:86945015:86945116:-|3pUTR|ENSG00000180447|msi1|FALSE|unique (ssRNA)
RNA: GGGAGUUCUACAGUCCGACGAUCUUGGUUUUGGAUAAGUUUGAGCCCUUGACCUUAAUUUCAUUGCUACCACUCUGAUCUCUUAGCACAUUUCUUAGGAUUAAGGGUCCAAAAAUGCUGAUCUAAGGGGUUGCCAUGGUGUUGCAACAGAGGAUUGAGCAUCA
B3: chr5:172042892:172042993:-|3pUTR|ENSG00000072786|msi1|total|mutant (ssRNA)
RNA: GGGAGUUCUACAGUCCGACGAUCGAUUCUCCCGCUUCAACCUUGAGCCGCUGGGACGACAGAUACAUGCUACUGCACCCAGCCCGGUUAAGGUUCUGUAUACUCUGUCUUUCUAAAGCAAUUCCCUGGAAAUUUUCUCAACAUCAACAGAGGAUUGAGCAUCA
B4: chr9:69711526:69711627:-|3pUTR|ENSG00000188647|unk|FALSE|unique (ssRNA)
RNA: GGGAGUUCUACAGUCCGACGAUCGAACUGCUGUAGUCUUCUGCAAUCAGUCUCUGUAUUGGUAUAUCCAGUACUAUCGGGUUUAGGUUCUUUUUAUUUUUCCUUAAAUCUUACUUGUUUCUAGCGUCUUAAGAGUGGUAAUGGCAACAGAGGAUUGAGCAUCA
B5: chr22:49888080:49888186:+|3pUTR|ENSG00000100426|unk|FALSE|unique (ssRNA)
RNA: GGGAGUUCUACAGUCCGACGAUCUGGCUUAUUAACAGGGAAGAAGCUUGUUAUAUUCCAGUUGUAAGAAUAGCCUUAGUGUUUAGAUUUUUUUAUGAUAGGGAAGAUGCGGCCAUCACUGGGAUAUUUUCAAAUCCCAAGGACCAACAGAGGAUUGAGCAUCA
B6: chr19:35555165:35555334:-|CDS|ENSG00000105675|control|control|control (ssRNA)
RNA: GGGAGUUCUACAGUCCGACGAUCGGCCGUCACGGGGGAUGGUGUGAAUGACUCCCCAGCUCUGAAGAAGGCAGACAUCGGAGUAGCCAUGGGCAUCGCUGGCUCAGAUGCUGCCAAAAAUGCAGCUGACAUGAUCCUGCUGGACAACAGAGGAUUGAGCAUCA
B7: chr7:39987650:39987751:+|CDS|ENSG00000065883|unk|total|mutant (ssRNA)
RNA: GGGAGUUCUACAGUCCGACGAUCUCCCGGCAUUCAAGAUCUCGCCGCAGGCACAGAUUGUCCCGAUCCAGAAGUCGUCAUUCCCGUAUUUCUCCCCGCACACUAACUCUGAAGAGCCGCCUGGCAGCUGAAUUGAACAAGAAUCAACAGAGGAUUGAGCAUCA
B8: chr7:158734047:158734148:-|3pUTR|ENSG00000117868|msi1_unk|FALSE|overlapping (ssRNA)
RNA: GGGAGUUCUACAGUCCGACGAUCCUACCCGGAACACACCCUCUCACAGACGUACCAAUGUUAUUUUUAUAAUUUCAUGGAUUUAGUUAUACAUACCUUAAUAGUUUUAUAAAAUUGUUGACAUUUCAGGCAAAUUUGGCCAAUCAACAGAGGAUUGAGCAUCA
B9: chr7:158734047:158734148:-|3pUTR|ENSG00000117868|msi1_unk|total|mutant (ssRNA)
RNA: B8 RNA with U83C, A84C, U101C, A102C
B10: chr19:9526975:9527076:-|3pUTR|ENSG00000130818|unk|total|mutant (ssRNA)
RNA: GGGAGUUCUACAGUCCGACGAUCCCUCUCAGACCUUCCAUCAUUACUAUAUUUCACUUUUAUGCCUAUAAACACACACAAAUCCGCAUAUGUAAUCUAAUACAUUGCCGCUAUUUUUCAGAAGUUAUCAGAUCAAUUAAGUAUCAACAGAGGAUUGAGCAUCA
B11: chrX:129805617:129805718:-|3pUTR|ENSG00000188706|msi1|FALSE|unique (ssRNA)
RNA: GGGAGUUCUACAGUCCGACGAUCUCUUUUCCCAUUAGAUAUAUGUAAGUAGUUGUAGUAGAGAUAAUAAUUGACAUUUCUCGUAGACUACCCAGAAACUUUUUUAAUACCUGUGCCAUUCUCAAUAAGAAUUUAUGAGAUGCCCAACAGAGGAUUGAGCAUCA
B12: chr11:69653362:69653473:+|3pUTR|ENSG00000110092|msi1_unk|total|mutant (ssRNA)
RNA: GGGAGUUCUACAGUCCGACGAUCACUGCCAUGUACCCGUUUCCGUUUUCUCUCCGAACAUUGUAUUACAGAUGCCUUUUUUGCCGUUUUUUUUUUUUUUAUGUGAUCAAUUUUGACUUAAUGUGAUUACUGCUCUAUUCCAAACAACAGAGGAUUGAGCAUCA
B13: chr1:6224442:6224573:-|3pUTR|ENSG00000116237|msi1_unk|FALSE|overlapping (ssRNA)
RNA: GGGAGUUCUACAGUCCGACGAUCCUAUACAAUUUUAAAAAUACUUCCUCAUAGGAUGCUUUGGCCCUUCAUCUAUUUAAUCAUAGCUACAUACCUAUUUUUUAUAAGUAGCAGUACACAUUCAAAGGGGUAUUCCUAGCUCAACAACAGAGGAUUGAGCAUCA
B14: chr1:6224442:6224573:-|3pUTR|ENSG00000116237|msi1_unk|total|mutant (ssRNA)
RNA: B13 RNA with U51C, A52C, U83C, A84C, U108C, A109C, U136C, A137C
B15: chr21:25881503:25881610:-|3pUTR|ENSG00000142192|msi1_unk|FALSE|overlapping (ssRNA)
RNA: GGGAGUUCUACAGUCCGACGAUCACAAACCCGUUUUAUGAUUUACUCAUUAUCGCCUUUUGACAGCUGUGCUGUAACACAAGUAGAUGCCUGAACUUGAAUUAAUCCACACAUCAGUAAUGUAUUCUAUCUCUCUUUACAUUUCAACAGAGGAUUGAGCAUCA
B16: chr11:69653362:69653473:+|3pUTR|ENSG00000110092|msi1_unk|FALSE|overlapping (ssRNA)
RNA: B12 RNA with C36U, C37A, C42U, C43A, C53U, C54A, C83U, C84A
B17: chr12:68839811:68839877:+|CDS_3pUTR|ENSG00000135679|msi1_unk|FALSE|overlapping (ssRNA)
RNA: GGGAGUUCUACAGUCCGACGAUCAUAAGCCCUGCCCAGUAUGUAGACAACCAAUUCAAAUGAUUGUGCUAACUUAUUUCCCCUAGUUGACCUGUCUAUAAGAGAAUUAUAUAUUUCUAACUAUAUAACCCUAGGAAUUUAGACCAACAGAGGAUUGAGCAUCA
B18: chr2:165880514:165880799:-|CDS|ENSG00000123607|control|control|control (ssRNA)
RNA: GGGAGUUCUACAGUCCGACGAUCGAUGGCAUGGAAAUAUAGCAAUCGGACAAAUCCGGCAGUAGGUGAGUUUGGCAAUCACCUAGAUUUUUCACAGAAAAAUUAUGUUGUAUUUAUUAAUUUUCAUUUAAAUGCAUUUGAUUUCAACAGAGGAUUGAGCAUCA
B19: chrX:129805617:129805718:-|3pUTR|ENSG00000188706|msi1|total|mutant (ssRNA)
RNA: B11 RNA with U35C, A36C, U49C, A50C, U55C, A56C, U58C, A59C, U83C, A84C

target: MSI1 full-length (mouse, UniProt Q61474 1-362); experiment: nsRBNS (natural sequence RNA bind-n-seq); RBNS binding buffer (assumed for nsRBNS): 25 mM Tris pH 7.5, 150 mM KCl, 3 mM MgCl2, 0.01% Triton X-100, 500 ug/ml BSA, 20 U/ml SUPERase-In, 4 C; UNK is unkempt and MSI1 is Musashi-1; names of the RNAs are library labels; protein concentration not given here; high values mean tight binding
Sequence (Q61474 whole entry): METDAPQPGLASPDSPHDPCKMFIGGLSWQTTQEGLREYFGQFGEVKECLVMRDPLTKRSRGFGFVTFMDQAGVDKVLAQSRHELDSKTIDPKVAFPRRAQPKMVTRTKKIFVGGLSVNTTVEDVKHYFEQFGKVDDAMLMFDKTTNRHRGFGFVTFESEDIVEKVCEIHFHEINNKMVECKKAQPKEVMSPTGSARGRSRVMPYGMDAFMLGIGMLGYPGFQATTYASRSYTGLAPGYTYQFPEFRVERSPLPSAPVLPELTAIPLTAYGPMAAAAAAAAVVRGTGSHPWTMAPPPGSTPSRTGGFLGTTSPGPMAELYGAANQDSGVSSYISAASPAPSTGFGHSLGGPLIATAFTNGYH

Binder	binding signal
B1	0.649 enrichment R
B2	0.273 enrichment R
B3	0.391 enrichment R
B4	3.44 enrichment R
B5	11.3 enrichment R
B6	0.465 enrichment R
B7	0.458 enrichment R
B8	20.8 enrichment R
B9	0.582 enrichment R
B10	9.57 enrichment R
B11	71.9 enrichment R
B12	1.65 enrichment R
B13	7.66 enrichment R
B14	18.3 enrichment R
B15	0.949 enrichment R
B16	32.9 enrichment R
B17	3.21 enrichment R
B18	0.379 enrichment R
B19	0.608 enrichment R

Reference: publication PMC12136788
